# Sampled rows, rich in hits. Any-hit rate of the full collection: about 0.41%.
# GLA inh pH 4.5: qHTS Assay for Inhibitors of Human alpha-Galactosidase at pH 4.5; Alpha-galactosidase A (Homo sapiens), P06280; purified enzyme, 4-MU-alpha-Gal fluorescence, pH 4.5; activity change, negative = inhibition, % at 105 µM; 230,000 tested, under 10 active; AID 1467, 2008;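 further: 0% = full activity with enzyme and -100% = basal without enzyme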
# Target sequence (P06280 whole entry, looked up): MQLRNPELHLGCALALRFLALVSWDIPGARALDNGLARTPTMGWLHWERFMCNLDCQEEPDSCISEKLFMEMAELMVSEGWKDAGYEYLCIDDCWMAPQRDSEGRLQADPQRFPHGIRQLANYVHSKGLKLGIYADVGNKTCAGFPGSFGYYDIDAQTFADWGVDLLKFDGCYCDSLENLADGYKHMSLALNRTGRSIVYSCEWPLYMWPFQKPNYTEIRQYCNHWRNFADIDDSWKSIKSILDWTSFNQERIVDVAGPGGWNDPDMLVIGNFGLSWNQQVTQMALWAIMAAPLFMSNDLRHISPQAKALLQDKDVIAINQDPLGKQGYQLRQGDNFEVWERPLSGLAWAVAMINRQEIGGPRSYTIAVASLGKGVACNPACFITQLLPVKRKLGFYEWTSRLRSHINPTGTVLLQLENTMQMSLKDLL
# GAA glycogen mod: qHTS Assay for Inhibitors and Activators of Human alpha-Glucosidase Cleavage of Glycogen; Lysosomal alpha-glucosidase (Homo sapiens), P10253; recombinant GAA, glycogen substrate, Amplex Red glucose oxidase fluorescence; Potency, µM (titrated, usually from 76.4 µM), for the others: at the top dose activity change, negative = inhibition, usual class: inhibitors; 300,000 compounds, 0.38% hits;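 further: potency means the concentration at half of the fitted maximal effect; 0% = full enzyme reaction and -100% = no-enzyme basal signal; the screen sought inhibitors and activators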
#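 qHTS, 1536-well; enzyme 4 nM final; cpd up to 77 uM; substrate bovine liver glycogen 30 ug; 50 mM citrate/phosphate pH 5.0, 0.01% Tween-20; 37 C, 40 min; Amplex Red detection 45 min RT; Hill fit → AC50.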
# GAA inh: qHTS Assay for Inhibitors of Human alpha-Glucosidase as a Potential Chaperone Treatment of Pompe Disease. purified human GAA, 4-MU-alpha-glucoside fluorescence. Potency, µM (highest dose often 76.9 µM), inactives show at the highest dose activity change, negative = inhibition, actives largely listed as inhibitors. 200,000 compounds, 0.005% hits;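 further: potency means the concentration at half of the fitted maximal effect; plate controls were uninhibited enzyme wells for no effect and no-enzyme background for full effect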
#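 Read-out is 4-methylumbelliferone fluorescence (Ex 365/Em 440 nm) after NaOH/glycine stop at pH 10. Enzyme 4 nM, substrate 400 uM, pH 5.0 citrate buffer, 20 min room temperature; AC50 from Hill-equation concentration-response.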
# aGal spleen mod: qHTS Assay for Inhibitors and Activators of Human alpha-Galactosidase From Spleen Homogenate. Alpha-galactosidase A (Homo sapiens), P06280. human spleen homogenate, 4MU-alpha-Gal fluorescence, 40 min. Potency, µM (top dose mostly 80 µM), inactives show at the highest dose activity change, negative = inhibition, usual class: inhibitors. 240,000 compounds, 0.008% hits. AID 2107, 2009;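 further: potency means the concentration at half of the fitted maximal effect; 0% = enzyme with vehicle and -100% = no enzyme basal signal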
#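 Spleen homogenate 1 ug + cpd (titration) + 4-MU-alpha-D-galactopyranoside 1 mM; 37C 40 min; 50 mM citrate/phosphate pH 5.0, 0.01% Tween-20; stop pH 10; fluorescence 365/440; AC50 via Hill.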
# aGlu spleen mod: qHTS Assay for Inhibitors and Activators of Human alpha-Glucosidase From Spleen Homogenate | 240,000 compounds, 0.006% hits | human spleen homogenate, 4-MU-alpha-glucoside fluorescence | Lysosomal alpha-glucosidase (Homo sapiens), P10253 | Potency, µM (titrated, usually from 79.9 µM), without a hit: top-dose activity change, negative = inhibition, hits mostly inhibitors;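 further: potency means the concentration at half of the fitted maximal effect; 0% = enzyme with vehicle and -100% = no enzyme basal signal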
#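 Enzyme source: human spleen homogenate, 1 ug/well. Buffer 50 mM citric acid/K phosphate pH 5.0, 0.01% Tween-20. 4-MU-alpha-glucoside 1 mM; 37 C x 40 min; NaOH/glycine stop; fluorescence.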
# N370S GC mod: qHTS Assay for Inhibitors and Activators of N370S glucocerebrosidase as a Potential Chaperone Treatment of Gaucher Disease; N370S GC spleen homogenate, 4MU-glucoside fluorescence; Potency, µM (series often up to 59.4 µM), for the others: at the top dose activity change, negative = inhibition, usual class: inhibitors; 330,000 compounds, 0.092% hits; AID 2101, 2009;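 further: potency means the concentration at half of the fitted maximal effect; 0% = full enzyme activity and -100% = no enzyme basal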
# An asterisk follows results filed as active; ? = inconclusive; . = no result shown; [ ] = remark or other dose. The call rests on the fitted dose curve; in most records, active means well fitted curve in the direction sought with a large enough effect; inconclusive means small, poorly fitted or top-dose-only effect, or another doubt; inactive means no such curve, though single readings can be large; an effect the other way counts as inactive or inconclusive.
SMILES,GLA inh pH 4.5,GAA glycogen mod,GAA inh,aGal spleen mod,aGlu spleen mod,N370S GC mod
N=c1c2c(-c3ccccc3)c(-c3ccccc3)n(Cc3ccco3)c2ncn1CCCn1ccnc1,?,-2%,-9%,-4%,-2%,3.2µM*
COCCNC(=O)NC1(C(F)(F)F)Oc2ccc(Cl)cc2O1 (stereo not drawn),5,-19%,-9%,-2%,-2%,16%
O=S1(=O)CC/C(=N\Nc2ccccc2)c2ccsc21,3,25µM*,4%,-9%,-17%,-6%
Nc1cccc2c(=O)[nH]ccc12,.,.,.,15%,2%,0%
COc1cc(Cl)c(C)cc1NC(=O)c1nn(C)c2c1CSc1ccccc1-2,.,-23%[76.3 µM],.,.,.,.
Fc1ccccc1-c1nc(NCc2ccco2)c2ccccc2n1,0,-15%,4%,-4%,1%,11µM*
CC(=O)Nc1ccc(NC(C)=O)s1,5,8.9µM*,2%,4%,-8%,-11%
COc1ccc(-c2cnc(N)nc2-c2ccc(OCc3ccccc3)cc2O)cc1,-17,-6%,-5%,1%,-2%,-3%
c1ccc(Nc2cc(Nc3ccccc3)[nH]n2)cc1,1,28µM*,-10%,-13%,-10%,23%
Cc1cccn2c(=O)c(C=Nc3c(C)n(C)n(-c4ccccc4)c3=O)c(N3CCCC3)nc12,8,11µM*,-2%,-4%,-3%,6%
Brc1ccc(C=Nc2ccc(Nc3ccccc3)cc2)s1,19,8.9µM*,2%,1%,-11%,-4%
Oc1cccc(Nc2nc(-c3ccccc3Cl)nc3ccccc23)c1,.,-6%,.,.,.,1µM*
CCCC[C@H](NC(C)=O)C(=O)N[C@@H](CCC(=O)O)C(=O)N[C@@H](Cc1cnc[nH]1)C(=O)N[C@H](Cc1ccccc1)C(=O)N[C@@H](CCCN=C(N)N)C(=O)N[C@H](Cc1c[nH]c2ccccc12)C(=O)NCC(N)=O,.,.,.,-7%,3%,-3%
Cc1ccccc1C(=O)NN1C(=O)CSC1=S,-5,?,-1%,6%,4%,-7%
CCN(CC)S(=O)(=O)c1cc([N+](=O)[O-])ccc1NNC(=O)Nc1ccc(F)cc1,-6,?,-4%,-12%,-10%,-3%
COC(=O)c1cc2oc3ccccc3c2n1Cc1nc(-c2ccc(Cl)cc2)oc1C,.,15%[76.3 µM],.,.,.,.
OCCNc1nc(Nc2ccccc2)nc2ccccc12,-1,1%,-6%,4%,-1%,6%
O=C(CCc1nnc2n(Cc3ccc(Cl)cc3)c(=O)c3ccccc3n12)N1CCN(c2ccccn2)CC1,.,.,.,.,.,-4%
Oc1ccc(N2CCN(Cc3nc4ccccc4[nH]3)CC2)cc1,.,8.9µM*,.,.,.,-3%
COc1ccc(C(=O)/C=C/Nc2c(C)n(C)n(-c3ccccc3)c2=O)cc1OC,9,3.1µM*,?,5%,2%,3%
CCOC(=O)Nc1c(C(=O)OC)[nH]c2cc(OC)ccc12,0,2%,10%,-10%,-8%,27%
Clc1ccccc1-c1nc(NCc2cccs2)c2ccccc2n1,.,.,.,1%,4%,7.1µM*
COc1cccc(CNc2ccc(S(=O)(=O)Nc3nccs3)cc2)c1O,11,5.6µM*,-6%,9%,3%,-25%
O=C(NCC1CCCO1)NC1(C(F)(F)F)Oc2ccccc2O1 (stereo not drawn),8,-19%,-2%,2%,-2%,12%
COc1ccc(/C=N/c2oc(-c3ccccc3)cc2C#N)cc1OC,8,25µM*,3%,9%,1%,11%
SMILES,GLA inh pH 4.5,GAA glycogen mod,GAA inh,aGal spleen mod,aGlu spleen mod,N370S GC mod
Oc1cc2c(cc1O)[C@@H]1c3ccc(O)c(O)c3OC[C@]1(O)C2,-5,.,.,-5%,1%,-10%
CCOc1ccc(-n2c(=O)c3c(C)c(C)sc3n(Cc3c(F)cccc3Cl)c2=O)cc1,.,-6%[76.3 µM],.,.,.,.
Cc1ccc(CNc2ccc(N3CCOCC3)cc2)cc1,.,6.3µM*,.,.,.,-18%
CCOC(=O)/C(=N\Nc1ccc(OC)cc1)c1csc(Nc2ccccc2)n1,0,25µM*,-3%,0%,-6%,.
CCOC(=O)C1=C(C)N=C2SCCC(=O)N2C1c1ccc(OCc2ccccc2)c(OC)c1 (stereo not drawn),.,-9%[76.3 µM],.,.,.,.
CCOc1ccc(S(=O)(=O)Nc2cc(Cl)ccc2O)cc1,-7,28µM*,-4%,-6%,-8%,10%
O=C(O)c1cccc(-c2ccc(/C=N/Nc3nn[nH]n3)o2)c1,-21,1.8µM*,-8%,1%,-8%,-2%
COC(=O)c1cc2sccc2n1CC(=O)Nc1ccc(C)cc1C,.,15%[76.3 µM],.,.,.,.
Oc1ccc(Cl)cc1N=Cc1sc2ccccc2c1Cl,1,2.8µM*,5%,7%,10%,-15%
CN1CCN(c2nc(-c3cccs3)nc3ccccc23)CC1,9,7%,-5%,-1%,-3%,6%

# High-throughput results: PubChem BioAssay, National Center for Advancing Translational Sciences (NCATS)
